Results on 39 compounds are retold here after PubChem BioAssay (EPA / NIEHS).

Some compounds were tested as several samples or in several runs, with calls that do not always agree. Activity calls are given as the source filed them. Rule for the calls: active = hit-call score of the fitted dose curve at least 0.9, where 1 is the maximum; inactive = score below 0.9.

What is called AC50 is the midpoint of the concentration-response curve, whichever way the signal moves.

Read-out in this experiment: Plasminogen activator inhibitor-1 (PAI1), SERPINE1 (gene 5054)
In words: BSK_BE3C_PAI1: BioMAP Diversity Plus: BE3C Assay for Plasminogen activator inhibitor-1 (PAI1) Biomarker Activity (AID 2283037). The settings on record: primary human bronchial epithelial cells; actives raise or lower the signal. How it is done:
BSK_BE3C is a cell-based, multiplexed-readout assay that uses bronchial epithelial cell, a human lung primary cell, with measurements taken at 24 hours after chemical dosing in a 96-well plate.BSK_BE3C_PAI1 is an assay component measured in the BSK_BE3C assay. It measures PAI-1 antibody related to regulation of gene expression using ELISA technology.Data from the assay component BSK_BE3C_PAI1 was analyzed into 1 assay endpoint. This assay endpoint, BSK_BE3C_PAI1, was analyzed with bidirectional fitting relative to DMSO as the negative control and baseline of activity. Using a type of binding reporter, gain or loss-of-signal activity can be used to understand changes in the signaling as they relate to the gene SERPINE1. Furthermore, this assay endpoint can be referred to as a primary readout, because this assay has produced multiple assay endpoints where this one serves a signaling function. To generalize the intended target to other relatable targets, this assay endpoint is annotated to the cytokine intended target family, where the subfamily is plasmogen activator inhibitor.
The levels of cell surface (or secreted, indicated by the prefix "s") biomarker endpoints were measured by ELISA. Overt cytotoxicity to cells in confluent adherent cultures (all systems other than the BT system) was assessed by measuring total protein levels using sulforhodamine B (SRB) staining in parallel cultures at the time of biomarker measurements, indicated as SRB endpoints. For proliferation assays for adherent cell types, individual cell types are cultured at sub-confluence and relative cell numbers quantified by SRB staining at time points optimized for each system (48 h: 3C and CASM3C systems; 72 h: BT and HDF3CGF systems; 96 h: SAg system). SRB was performed by staining cells with 0.1% SRB after fixation with 10% TCA and reading wells at 560 nm.Viability and proliferation of PBMC (T cells) was quantified by Alamar Blue reduction for the SAg and BT systems. For PBMC viability (referred to as PBMC Cytotoxicity within the assay endpoint names), cells were plated (75,000/well in a 96-well plate) and then chemical samples added for 1 h before addition of activators, SEB and TSST-1 (20 ng/mL final concentration each). Cells were incubated for 90 h. Then, Alamar Blue (20 uL/well) (Invitrogen, Cat DAL1100) was added for 6 h, and the plates were read with a fluorescence microplate reader at 546/580 nm (excitation/emission). For PBMC proliferation, cells were plated and activated as above but incubated for only 16 h prior to addition of Alamar Blue. Plates were read after 6 h.
In the case of `CCCCOC(=O)C(C)Oc1ccc(Oc2ccc(C(F)(F)F)cn2)cc1` (stereo not given), the outcome was inactive. For `O=C(c1ccc(O)cc1O)c1ccc(O)cc1O`, the half-maximal activity concentration (AC50) is 34.6 µM (active). As to `COC(=O)c1c(Cl)nn(C)c1S(=O)(=O)NC(=O)Nc1nc(OC)cc(OC)n1`, the result was inactive. The same measure, in the same setting: the result for `COC(=O)c1cccc(C)c1S(=O)(=O)NC(=O)Nc1nc(OCC(F)(F)F)nc(N(C)C)n1` reads “inactive”. For `CC(C)(c1ccc(O)cc1)c1ccc(O)cc1`, the concentration at half-maximal activity (AC50) was 24.3 µM (active) and the result was inactive. `CCNc1nc(N)nc(Cl)n1`: the result was inactive.

Take `C#CCOC(=O)[C@@H](C)Oc1ccc(Oc2ncc(Cl)cc2F)cc1`: the outcome was inactive. Consider `O=C(c1ccccc1)C1CCCCC1`, for which the outcome was inactive.

For `CCOC(=O)C(C)Oc1ccc(Oc2cnc3cc(Cl)ccc3n2)cc1` (stereo not given), the result was inactive.

Take `CCCCC(CC)COC(=O)c1ccccc1C(=O)O` (stereo not given): the result was inactive. The same measure, in the same setting: then `CCN(Cc1c(F)cccc1Cl)c1c([N+](=O)[O-])cc(C(F)(F)F)cc1[N+](=O)[O-]`, with “inactive”. As to `CCOC(=O)C(C)Oc1ccc(Oc2nc3ccc(Cl)cc3o2)cc1` (stereo not given), the AC50 was 33.5 µM (active). Regarding `N[C@@H](Cc1cc(I)c(Oc2ccc(O)c(I)c2)c(I)c1)C(=O)O`, the AC50 was 18.8 µM (active).

For `CCCOC(=O)NCCCN(C)C`, the result was inactive. `COC(=O)CSc1cc(N=c2sc(=O)n3n2CCCC3)c(F)cc1Cl`: the outcome was inactive. Take `COCCO`: the result was inactive. `O=C(O)c1ccccc1`: the result was inactive. Regarding `CN(C)C(=O)Nc1ccc(Cl)c(Cl)c1`, the result was inactive. Regarding `CCCCOCCOCCOCc1cc2c(cc1CCC)OCO2`, the result was inactive.

As to `CC(=O)S[C@@H]1CC2=CC(=O)CC[C@]2(C)[C@H]2CC[C@@]3(C)[C@@H](CC[C@@]34CCC(=O)O4)[C@H]12`, the result was inactive. In the case of `C[C@]12C[C@H](O)[C@H]3[C@@H](CCC4=CC(=O)CC[C@@]43C)[C@@H]1CC[C@@H]2C(=O)CO`, the result was inactive. For the compound `CCOC(=O)COc1cc(-n2ncc(C(F)(F)F)c(C)c2=O)c(F)cc1Cl`, the outcome was inactive. As to `CCOC(=O)NCCOc1ccc(Oc2ccccc2)cc1`, the result was inactive. Turning to `CCSC(=O)N(CC(C)C)CC(C)C`, the result was inactive.

Take `Oc1ccc(C(c2ccc(O)cc2)C(Cl)(Cl)Cl)cc1`: the AC50 was 28.5 µM (active). Take `CCN(CC)C(=O)c1cccc(C)c1`: the result was inactive. Regarding `c1ccc(Nc2ccccc2)cc1`, the result was inactive. Consider `C#C[C@]1(O)CC[C@H]2[C@@H]3CCC4=CC(=O)CC[C@@H]4[C@H]3CC[C@@]21CC`, for which the outcome was inactive.

Take `CCCN(CCC)c1c([N+](=O)[O-])cc(C(F)(F)F)c(N)c1[N+](=O)[O-]`: the half-maximal activity concentration (AC50) is 36.2 µM (active). As to `COC(=O)c1ccc(I)cc1S(=O)(=O)NC(=O)Nc1nc(C)nc(OC)n1`, the outcome was inactive. The same measure, in the same setting: the result for `CC(C)(C)[C@@H](O)[C@@H](Cc1ccc(Cl)cc1)n1cncn1` reads “inactive”. On to `CCCCC(CC)CN1C(=O)C2C3C=CC(C3)C2C1=O` (stereo not given), for which the AC50 is 28.1 µM (active).

In the case of `CC1(C)C(C=C(Cl)Cl)C1C(=O)OCc1cccc(Oc2ccccc2)c1` (stereo not given), the result was inactive. Still for that read-out and setting: the result for `CCCOC(=O)c1ccc(C(=O)OCCC)nc1` reads “inactive”; that for `CCC(O)=C1C(=O)CC(C(=O)O)CC1=O` (stereo not given), “inactive”. For `CSC(=O)c1cccc2nnsc12`, the result was inactive. Consider `COc1c(Cl)ccc(Cl)c1C(=O)O`, for which the result was inactive. With `CCCN(CCC)C(=O)SCC`, the outcome was inactive. Still for that read-out and setting: the result for `COC(=O)c1ccc(CNS(C)(=O)=O)cc1S(=O)(=O)NC(=O)Nc1nc(OC)cc(OC)n1` reads “inactive”.
